# Data as given in the supplement of paper PMC8728848.
# This excerpt belongs to a sample that is enriched for the strongest signals.
# B1: OS9-MRH (Homo sapiens), Q13438 (protein)
# chain: IPELLSPMRDAPCLLKTKDWWTYEFCYGRHIQQYHMEDSEIKGEVLYLGYYQSAFDWDDETAKASKQHRLKRYHSQTYGNGSKCDLNGRPREAEVRFLCDEGAGISGDYIDRVDEPLSCSYVLTIRTPRLCPHPLLRPPPSAAPQAI
# Assays:
# Test in all cases: glycan array binding signal (z-score within array); higher = stronger binding
# Details in all cases: glycan notation: IUPAC condensed, linker removed
# [1] = target: Fuc(a1-2)Gal(b1-3)GlcNAc6S
# How it was run: (§1)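 The binding signal is a Z-score computed within each array and averaged over linkers. Arrays of the same protein sequence at different concentrations or buffers were also averaged together. Data originate from 3228 arrays in the Consortium for Functional Glycomics database, kept only where the protein sequence was available.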
# [2] = target: Fuc(a1-2)Gal(b1-3)[Fuc(a1-4)]GlcNAc
# How it was run: as §1
# [3] = target: Fuc(a1-2)Gal(b1-3)[Fuc(a1-4)]GlcNAc(b1-2)Man(a1-3)[Fuc(a1-2)Gal(b1-3)[Fuc(a1-4)]GlcNAc(b1-2)Man(a1-6)]Man(b1-4)GlcNAc(b1-4)[Fuc(a1-6)]GlcNAc(b1-4)[Fuc(a1-6)]GlcNAc
# How it was run: as §1
# [4] = target: Fuc(a1-2)Gal(b1-3)[Fuc(a1-4)]GlcNAc(b1-3)[Fuc(a1-3)[Gal(b1-4)]GlcNAc(b1-6)]Gal(b1-4)Glc
# How it was run: as §1
# [5] = target: Fuc(a1-2)Gal(b1-4)GlcNAc6S
# How it was run: as §1
# [6] = target: Fuc(a1-2)[GalNAc(a1-3)]Gal(b1-3)GlcNAc(b1-2)Man(a1-3)[Fuc(a1-2)[GalNAc(a1-3)]Gal(b1-3)GlcNAc(b1-2)Man(a1-6)]Man(b1-4)GlcNAc(b1-4)[Fuc(a1-6)]GlcNAc
# How it was run: as §1
# [7] = target: Fuc(a1-3)[Gal(b1-4)]Glc6S
# How it was run: as §1
# [8] = target: Fuc(a1-3)[Gal(b1-4)]GlcNAc(b1-3)Gal(b1-4)[Fuc(a1-3)]GlcNAc(b1-3)Gal(b1-4)[Fuc(a1-3)]GlcNAc
# How it was run: as §1
# [9] = target: Fuc(a1-3)[GalNAc(b1-4)]GlcNAc
# How it was run: as §1
# [10] = target: Gal(a1-3)Gal(b1-4)GlcNAc(b1-6)GalNAc
# How it was run: as §1
# [11] = target: Gal(a1-4)Gal(b1-4)GlcNAc(b1-3)Gal(b1-4)Glc
# How it was run: as §1
# [12] = target: Gal(b1-3)GalNAc(b1-3)Gal(a1-4)Gal(b1-4)Glc
# How it was run: as §1
# [13] = target: Gal(b1-3)GlcNAc(b1-2)Man(a1-3)[GlcNAc(b1-4)][Gal(b1-3)GlcNAc(b1-2)Man(a1-6)]Man(b1-4)GlcNAc(b1-4)GlcNAc
# How it was run: as §1
# [14] = target: Gal(b1-3)GlcNAc(b1-3)Gal(b1-4)GlcNAc
# How it was run: as §1
# [15] = target: Gal(b1-3)GlcNAc(b1-3)Gal(b1-4)GlcNAc(b1-2)Man(a1-3)[Gal(b1-3)GlcNAc(b1-3)Gal(b1-4)GlcNAc(b1-2)Man(a1-6)]Man(b1-4)GlcNAc(b1-4)GlcNAc
# How it was run: as §1
# [16] = target: Gal(b1-3)GlcNAc6S
# How it was run: as §1
# [17] = target: Gal(b1-4)GlcNAc(b1-2)Man(a1-6)Man(b1-4)GlcNAc(b1-4)GlcNAc
# How it was run: as §1
# [18] = target: Gal(b1-4)GlcNAc(b1-2)Man(a1-6)[Man(a1-3)]Man(b1-4)GlcNAc(b1-4)GlcNAc
# How it was run: as §1
# [19] = target: Gal(b1-4)GlcNAc(b1-3)Gal(b1-4)GlcNAc(b1-2)[Gal(b1-4)GlcNAc(b1-3)Gal(b1-4)GlcNAc(b1-6)]Man(a1-6)[Gal(b1-4)GlcNAc(b1-3)Gal(b1-4)GlcNAc(b1-2)Man(a1-3)]Man(b1-4)GlcNAc(b1-4)[Fuc(a1-6)]GlcNAc
# How it was run: as §1
# [20] = target: Gal(b1-4)GlcNAc(b1-3)Gal(b1-4)GlcNAc(b1-3)Gal(b1-4)GlcNAc(b1-2)Man(a1-3)[Gal(b1-4)GlcNAc(b1-3)Gal(b1-4)GlcNAc(b1-3)Gal(b1-4)GlcNAc(b1-2)Man(a1-6)]Man(b1-4)GlcNAc(b1-4)GlcNAc
# How it was run: as §1
# [21] = target: Gal(b1-4)GlcNAc(b1-3)Gal(b1-4)GlcNAc(b1-3)Gal(b1-4)GlcNAc(b1-3)Gal(b1-4)GlcNAc(b1-2)Man(a1-3)[Gal(b1-4)GlcNAc(b1-3)Gal(b1-4)GlcNAc(b1-3)Gal(b1-4)GlcNAc(b1-3)Gal(b1-4)GlcNAc(b1-2)Man(a1-6)]Man(b1-4)GlcNAc(b1-4)[Fuc(a1-6)]GlcNAc
# How it was run: as §1
# [22] = target: Gal(b1-4)GlcNAc(b1-3)Gal(b1-4)GlcNAc(b1-3)Gal(b1-4)GlcNAc(b1-3)Gal(b1-4)GlcNAc(b1-2)[Gal(b1-4)GlcNAc(b1-3)Gal(b1-4)GlcNAc(b1-3)Gal(b1-4)GlcNAc(b1-3)Gal(b1-4)GlcNAc(b1-6)]Man(a1-6)[Gal(b1-4)GlcNAc(b1-3)Gal(b1-4)GlcNAc(b1-3)Gal(b1-4)GlcNAc(b1-3)Gal(b1-4)GlcNAc(b1-2)Man(a1-3)]Man(b1-4)GlcNAc(b1-4)[Fuc(a1-6)]GlcNAc
# How it was run: as §1
# [23] = target: Gal(b1-4)GlcNAc(b1-3)Gal(b1-4)GlcNAc(b1-3)Gal(b1-4)GlcNAc(b1-3)Gal(b1-4)GlcNAc(b1-3)Gal(b1-4)GlcNAc(b1-2)Man(a1-3)[Gal(b1-4)GlcNAc(b1-3)Gal(b1-4)GlcNAc(b1-3)Gal(b1-4)GlcNAc(b1-3)Gal(b1-4)GlcNAc(b1-3)Gal(b1-4)GlcNAc(b1-2)Man(a1-6)]Man(b1-4)GlcNAc(b1-4)GlcNAc
# How it was run: as §1
# [24] = target: Gal6S(b1-4)Glc
# How it was run: as §1
# [25] = target: Gal6S(b1-4)GlcNAc
# How it was run: as §1
# [26] = target: GalNAc(a1-3)Gal
# How it was run: as §1
# [27] = target: GalNAc(a1-3)GalNAc
# How it was run: as §1
# [28] = target: GalNAc(b1-3)Gal(a1-4)Gal(b1-4)GlcNAc(b1-3)Gal(b1-4)Glc
# How it was run: as §1
# [29] = target: GalNAc(b1-6)GalNAc
# How it was run: as §1
# [30] = target: GlcNAc(a1-4)Gal(b1-4)GlcNAc(b1-3)Gal(b1-4)GlcNAc
# How it was run: as §1
# [31] = target: GlcNAc(a1-4)Gal(b1-4)GlcNAc(b1-3)Gal(b1-4)[Fuc(a1-3)]GlcNAc(b1-3)Gal(b1-4)[Fuc(a1-3)]GlcNAc
# How it was run: as §1
# [32] = target: GlcNAc(b1-2)[GlcNAc(b1-4)]Man(a1-3)[GlcNAc(b1-4)][GlcNAc(b1-2)[GlcNAc(b1-6)]Man(a1-6)]Man(b1-4)GlcNAc(b1-4)GlcNAc
# How it was run: as §1
# [33] = target: GlcNAc(b1-3)Gal(b1-4)GlcNAc(b1-3)Gal(b1-4)GlcNAc(b1-2)Man(a1-3)[GlcNAc(b1-3)Gal(b1-4)GlcNAc(b1-3)Gal(b1-4)GlcNAc(b1-2)Man(a1-6)]Man(b1-4)GlcNAc(b1-4)[Fuc(a1-6)]GlcNAc
# How it was run: as §1
# [34] = target: Man(a1-3)[Man(a1-6)]Man(a1-6)[Man(a1-3)]Man
# How it was run: as §1
# [35] = target: Neu5Ac(a2-3)Gal(b1-3)GalNAc6S
# How it was run: as §1
# [36] = target: Neu5Ac(a2-3)Gal(b1-3)[Neu5Ac(a2-6)]GlcNAc(b1-3)[Fuc(a1-3)[Gal(b1-4)]GlcNAc(b1-6)]Gal(b1-4)Glc
# How it was run: as §1
# [37] = target: Neu5Ac(a2-3)Gal(b1-4)GlcNAc(b1-2)[Neu5Ac(a2-3)Gal(b1-4)GlcNAc(b1-4)]Man(a1-3)[GlcNAc(b1-4)][Neu5Ac(a2-3)Gal(b1-4)GlcNAc(b1-4)Man(a1-6)]Man(b1-4)GlcNAc(b1-4)GlcNAc
# How it was run: as §1
# [38] = target: Neu5Ac(a2-3)Gal(b1-4)[Fuc(a1-3)]GlcNAc(b1-2)Man
# How it was run: as §1
# [39] = target: Neu5Ac(a2-6)Gal(b1-4)GlcNAc(b1-2)Man(a1-3)[Man(a1-6)]Man(b1-4)GlcNAc(b1-4)GlcNAc
# How it was run: as §1
# [40] = target: Neu5Ac(a2-6)Gal(b1-4)GlcNAc(b1-2)[Neu5Ac(a2-6)Gal(b1-4)GlcNAc(b1-4)]Man(a1-3)[GlcNAc(b1-4)][Neu5Ac(a2-6)Gal(b1-4)GlcNAc(b1-4)Man(a1-6)]Man(b1-4)GlcNAc(b1-4)GlcNAc
# How it was run: as §1
# [41] = target: Neu5Ac(a2-6)Gal(b1-4)GlcNAc(b1-6)[Gal(b1-3)]GalNAc
# How it was run: as §1
# [42] = target: Neu5Ac(a2-6)GalNAc(b1-4)GlcNAc
# How it was run: as §1
# [43] = target: Neu5Ac(a2-8)Neu5Ac(a2-8)Neu5Ac(a2-3)Gal(b1-4)Glc
# How it was run: as §1
# [44] = target: Neu5Gc(a2-6)GalNAc
# How it was run: as §1
binder,measurement,setting,value
B1,glycan array binding signal (z-score),[1],3.15
same,glycan array binding signal (z-score),[2],-1.22
same,glycan array binding signal (z-score),[3],0.415
same,glycan array binding signal (z-score),[4],0.3
same,glycan array binding signal (z-score),[5],2.76
same,glycan array binding signal (z-score),[6],0.172
same,glycan array binding signal (z-score),[7],-1.74
same,glycan array binding signal (z-score),[8],2.81
same,glycan array binding signal (z-score),[9],-0.024
same,glycan array binding signal (z-score),[10],0.493
same,glycan array binding signal (z-score),[11],-0.569
same,glycan array binding signal (z-score),[12],2.47
same,glycan array binding signal (z-score),[13],2.02
same,glycan array binding signal (z-score),[14],-0.137
same,glycan array binding signal (z-score),[15],2.4
same,glycan array binding signal (z-score),[16],-0.326
same,glycan array binding signal (z-score),[17],2.22
same,glycan array binding signal (z-score),[18],1.24
same,glycan array binding signal (z-score),[19],2.17
same,glycan array binding signal (z-score),[20],0.47
same,glycan array binding signal (z-score),[21],-0.755
same,glycan array binding signal (z-score),[22],1.51
same,glycan array binding signal (z-score),[23],2.42
same,glycan array binding signal (z-score),[24],-0.643
same,glycan array binding signal (z-score),[25],-0.312
same,glycan array binding signal (z-score),[26],2.81
same,glycan array binding signal (z-score),[27],3.57
same,glycan array binding signal (z-score),[28],-1.33
same,glycan array binding signal (z-score),[29],1.14
same,glycan array binding signal (z-score),[30],-0.159
same,glycan array binding signal (z-score),[31],1.12
same,glycan array binding signal (z-score),[32],-1.46
same,glycan array binding signal (z-score),[33],0.656
same,glycan array binding signal (z-score),[34],0.835
same,glycan array binding signal (z-score),[35],0.458
same,glycan array binding signal (z-score),[36],-0.321
same,glycan array binding signal (z-score),[37],0.322
same,glycan array binding signal (z-score),[38],-0.503
same,glycan array binding signal (z-score),[39],-0.807
same,glycan array binding signal (z-score),[40],-0.99
same,glycan array binding signal (z-score),[41],-0.081
same,glycan array binding signal (z-score),[42],5.26
same,glycan array binding signal (z-score),[43],0.1
same,glycan array binding signal (z-score),[44],1.14
